According to the supplement of paper PMC10849652:
About 7,900 targets were measured; listed, in parts, are those with a hit and a random draw of the rest. About 0.6% of all pairs of compound and target were hits.

Experiments:
Test in all cases: log2 fold change, soluble protein after heating vs DMSO (PISA); higher = thermal stabilisation; K562 cells, 10 uM, 30 min; active = over 0.2 and 3.5 SD of the protein, either way, in both replicates (recomputed)
ZW10 = ZW10 (UniProt O43264)
Summary of the method: (§1)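 K562 cells at 2×10^6 cells/mL were treated for 30 min with 10 μM compound, and aliquots were heated for 3 min over 48°C-58°C before pooling. Extraction used PBS with 0.5% NP-40 at 4°C, and soluble protein was the supernatant after 21,000xg for 90 min, measured by TMTpro 16plex LC-MS/MS with channel sums equalised. Thermal stability values, relative to control samples and from duplicates, are log2 fold changes.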

ZWILCH = ZWILCH (UniProt Q9H900)
Sequence of ZWILCH (Q9H900 whole entry, looked up): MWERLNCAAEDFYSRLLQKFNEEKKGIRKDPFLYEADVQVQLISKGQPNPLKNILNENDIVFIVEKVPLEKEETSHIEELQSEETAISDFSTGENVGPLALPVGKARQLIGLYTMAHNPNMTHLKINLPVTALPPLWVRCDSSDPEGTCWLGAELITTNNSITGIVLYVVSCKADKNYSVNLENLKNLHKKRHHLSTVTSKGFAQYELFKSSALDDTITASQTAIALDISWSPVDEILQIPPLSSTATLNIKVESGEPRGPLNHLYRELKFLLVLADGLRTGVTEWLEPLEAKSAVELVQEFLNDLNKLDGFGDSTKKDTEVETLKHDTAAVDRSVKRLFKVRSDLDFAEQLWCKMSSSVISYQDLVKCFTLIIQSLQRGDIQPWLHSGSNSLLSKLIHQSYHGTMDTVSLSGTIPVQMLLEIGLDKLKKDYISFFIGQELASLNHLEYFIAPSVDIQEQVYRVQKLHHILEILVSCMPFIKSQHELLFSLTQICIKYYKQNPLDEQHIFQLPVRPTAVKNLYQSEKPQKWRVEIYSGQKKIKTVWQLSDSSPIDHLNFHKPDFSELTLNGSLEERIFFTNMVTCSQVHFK
Summary of the method: as §1

ZYG11B = ZYG11B (UniProt Q9C0D3)
Sequence of ZYG11B (Q9C0D3 whole entry, looked up): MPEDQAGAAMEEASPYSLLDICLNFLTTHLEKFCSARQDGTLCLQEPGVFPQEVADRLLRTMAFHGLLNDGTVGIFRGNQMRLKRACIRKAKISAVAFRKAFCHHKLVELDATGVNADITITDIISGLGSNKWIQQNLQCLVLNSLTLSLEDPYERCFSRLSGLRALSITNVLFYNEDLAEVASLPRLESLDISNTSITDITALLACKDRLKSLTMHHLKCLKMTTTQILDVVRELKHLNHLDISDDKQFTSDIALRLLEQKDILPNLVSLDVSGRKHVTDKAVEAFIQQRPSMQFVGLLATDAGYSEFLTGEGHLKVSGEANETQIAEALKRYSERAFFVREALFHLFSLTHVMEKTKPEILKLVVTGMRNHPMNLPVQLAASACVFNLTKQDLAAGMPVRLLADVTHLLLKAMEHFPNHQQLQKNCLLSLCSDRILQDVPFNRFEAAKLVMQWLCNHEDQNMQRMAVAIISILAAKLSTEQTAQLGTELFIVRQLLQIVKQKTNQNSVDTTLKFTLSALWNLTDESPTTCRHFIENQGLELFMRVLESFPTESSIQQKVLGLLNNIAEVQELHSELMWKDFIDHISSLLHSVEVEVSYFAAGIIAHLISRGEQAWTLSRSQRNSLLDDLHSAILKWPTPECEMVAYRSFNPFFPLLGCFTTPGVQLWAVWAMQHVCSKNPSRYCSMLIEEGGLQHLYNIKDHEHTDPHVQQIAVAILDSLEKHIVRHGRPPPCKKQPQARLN
Summary of the method: as §1

Measured: log2 fold change

Sequence of ZW10 (O43264 whole entry, looked up): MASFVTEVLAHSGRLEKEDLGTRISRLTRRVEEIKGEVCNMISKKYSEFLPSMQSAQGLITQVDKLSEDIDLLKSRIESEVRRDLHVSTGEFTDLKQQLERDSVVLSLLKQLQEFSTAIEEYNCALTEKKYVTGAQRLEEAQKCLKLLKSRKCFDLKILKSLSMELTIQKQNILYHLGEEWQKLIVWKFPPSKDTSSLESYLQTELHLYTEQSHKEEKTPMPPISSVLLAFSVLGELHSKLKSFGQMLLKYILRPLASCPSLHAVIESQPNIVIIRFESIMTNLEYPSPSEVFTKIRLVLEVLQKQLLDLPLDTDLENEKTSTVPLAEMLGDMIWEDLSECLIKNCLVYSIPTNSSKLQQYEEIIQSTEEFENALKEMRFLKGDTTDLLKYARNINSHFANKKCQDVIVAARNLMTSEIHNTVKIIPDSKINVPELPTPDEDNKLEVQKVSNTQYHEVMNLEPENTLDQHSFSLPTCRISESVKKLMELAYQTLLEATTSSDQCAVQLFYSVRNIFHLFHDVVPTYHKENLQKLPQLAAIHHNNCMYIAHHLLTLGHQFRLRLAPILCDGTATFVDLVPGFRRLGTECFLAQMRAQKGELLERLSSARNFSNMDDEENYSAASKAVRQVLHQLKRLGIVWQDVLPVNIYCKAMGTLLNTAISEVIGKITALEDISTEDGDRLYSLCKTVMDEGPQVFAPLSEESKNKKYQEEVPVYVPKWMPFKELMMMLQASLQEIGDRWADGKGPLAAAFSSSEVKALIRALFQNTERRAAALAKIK

Cc1ccc(NC(=O)c2cccc(N(C)C)c2)cc1NC(=O)c1ccc(O)cc1
inactive: ZW10 -0.043 | ZWILCH 0.238 | ZYG11B -0.018

CC[C@H](C)[C@H](NC(=O)[C@H]([C@@H](C)CC)N(C)C(C)=O)C(=O)N[C@H](C(=O)N[C@@H](CC(C)C)C(=O)[C@@]1(C)CO1)[C@@H](C)O [epoxomicin]
inactive: ZW10 -0.046 | ZWILCH 0.013 | ZYG11B 0.123

Cn1c2cc(S(C)=O)sc2c2cnn(Cc3cccc(N)c3)c(=O)c21 (centres undefined)
inactive: ZW10 0.115 | ZWILCH -0.04 | ZYG11B -0.053

CCCS(=O)(=O)Nc1ccc(F)c(C(=O)c2c[nH]c3ncc(Cl)cc23)c1F
inactive: ZW10 0.053 | ZWILCH 0.016 | ZYG11B -0.043

Cc1cc(SCc2sc(-c3ccc(C(F)(F)F)cc3)nc2C)ccc1OCC(=O)O
inactive: ZW10 0.088 | ZWILCH 0.027 | ZYG11B -0.133

CNc1nc(-c2ccc3c(N)n[nH]c3c2)cc(N2C[C@@H](C(=O)NC3CCCCC3)CC[C@H]2C)n1
inactive: ZW10 0.009 | ZWILCH -0.037 | ZYG11B 0.002

Cc1nc(Nc2n[nH]c3c2CN(C(=O)N[C@H](CN(C)C)c2ccccc2)C3(C)C)c2sccc2n1
inactive: ZW10 -0.11 | ZWILCH -0.042 | ZYG11B 0.026

C[C@@H]1COCCN1c1cc(C2(S(C)(=O)=O)CC2)nc(-c2cccc3[nH]ccc23)n1
inactive: ZW10 -0.029 | ZWILCH -0.04 | ZYG11B -0.008
